Experiment [1] addresses Lysosomal acid glucosylceramidase (Homo sapiens) (UniProt P04062). Nature of the experiment: Glucocerebrosidase-p2 (AID 348; in the data active = potency below about 10 µM; note: potency is the fitted concentration of half-maximal effect). The settings on record: purified GBA, blue fluorogenic substrate, 40 min. The essentials:
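Compounds titrated from 0.6 nM upwards against 0.2 nM enzyme in pH 5.9 citric acid/KH2PO4, taurocholate, tween-20; blue fluorogenic substrate 80 uM, 40 min room temperature, stopped and read Ex 365/Em 440 for AC50.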

Experiment [2] can be described thus: NFAT Signaling Pathway (AID 444; active = well fitted curve in either direction with a large enough effect, not every such curve was filed as active;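 note: carbachol stimulus at about its EC50 of 1 µM final; % is set by controls: 0 for no effect and ±100 for the full control effect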). The settings on record: Jurkat NFAT-bla M1, carbachol, beta-lactamase ratio, 5 h; at 7.69 µM (top of the series) unless noted. The gist of the method:
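Jurkat cells with NFAT-driven β-lactamase reporter and co-expressed M1 receptor, stimulated with carbachol (final 1 uM, ~EC50), compound titration, 5 h at 37 °C. CCF4 loaded 1 h at RT; 460/530 nm ratio gave %activity and AC50.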

The nature of experiment [3]: Stat Signaling Pathway (AID 446; active = well fitted curve in either direction with a large enough effect, not every such curve was filed as active;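 note: ME-180 cervical cancer cells given 40 pM IL-6 alongside compound; SIE-controlled beta-lactamase reporter measured as 460/530 nm FRET emission ratio; % is set by controls: 0 for no effect and ±100 for the full control effect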). The settings on record: ME-180 SIE beta-lactamase reporter, IL-6 stimulated, 5 h; at 7.69 µM (top of the series) unless noted. The gist of the method: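 Screening format detects activators and inhibitors alike: ME-180 SIE-bla cells stimulated at 40 pM IL-6 for 5 hrs with compound, then dual-emission beta-lactamase read at 405 nm excitation.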

The target in experiment [4] is Glucocorticoid receptor (Homo sapiens) (UniProt P04150). Description: GR-GFP Redistribution (AID 450;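 active = compounds whose dose series gives a full or clear partial fitted curve of increased nuclear translocation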; note: potency is the fitted concentration of half-maximal effect). The conditions noted are these: U2OS GR-GFP nuclear translocation, laser cytometry, 2 h.
Glucocorticoid receptor (Homo sapiens), sequence (P04150 whole entry, looked up, the tested form may be a part): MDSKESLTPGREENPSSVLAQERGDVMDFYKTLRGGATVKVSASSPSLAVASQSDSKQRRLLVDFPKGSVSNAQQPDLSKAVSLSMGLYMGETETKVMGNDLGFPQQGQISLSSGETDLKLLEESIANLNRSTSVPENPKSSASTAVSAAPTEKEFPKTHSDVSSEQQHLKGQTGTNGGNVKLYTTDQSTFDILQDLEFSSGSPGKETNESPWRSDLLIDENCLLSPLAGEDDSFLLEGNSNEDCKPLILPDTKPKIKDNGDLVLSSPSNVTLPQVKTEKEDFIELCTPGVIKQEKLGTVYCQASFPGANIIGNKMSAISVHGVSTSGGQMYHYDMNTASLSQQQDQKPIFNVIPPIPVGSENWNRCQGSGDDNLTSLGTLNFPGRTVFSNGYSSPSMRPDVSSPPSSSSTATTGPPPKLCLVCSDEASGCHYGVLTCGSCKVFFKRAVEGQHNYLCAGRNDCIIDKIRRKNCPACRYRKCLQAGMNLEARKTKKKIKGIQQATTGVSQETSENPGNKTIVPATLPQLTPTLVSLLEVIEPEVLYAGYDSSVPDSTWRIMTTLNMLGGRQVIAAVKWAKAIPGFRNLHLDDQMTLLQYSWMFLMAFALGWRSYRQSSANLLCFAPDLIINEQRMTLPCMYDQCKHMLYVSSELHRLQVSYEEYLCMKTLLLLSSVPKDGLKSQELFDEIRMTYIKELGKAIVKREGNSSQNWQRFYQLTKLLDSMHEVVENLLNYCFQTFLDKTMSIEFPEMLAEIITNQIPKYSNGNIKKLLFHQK
For experiment [5] the target is unchanged. Description: GR-EFC Redistribution (AID 451; calls by dose curve; note: potency is the fitted concentration of half-maximal effect). The settings on record: CHO-K1 GR-EFC translocation, beta-gal luminescence, 2 h. The essentials: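 CHO-K1 cells expressing nuclear EA and GR-ED fragments of b-gal; compounds titrated up to 46 uM final, 2 h at 37 C. GR nuclear translocation read as complemented b-gal luminescence after 1 h RT detection.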
For experiment [6], the target named is Mitogen-activated protein kinase 10 (Mus musculus) (UniProt Q61831). Nature of the experiment: JNK3 AlphaScreen Assay (AID 530; active = well fitted curve in either direction with a large enough effect, not every such curve was filed as active;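 note: kinase came from lysate of stimulated human HepG2 cells; signal reports phosphorylation of biotinylated GST-cJun 1-79 at Ser73 with 10 µM ATP; % is set by controls: 0 for no effect and ±100 for the full control effect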). The settings on record: JNK3 lysate, c-Jun phosphorylation; series mostly up to 57.1 µM. The gist of the method:
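Pre-activated (IL-1β/TNFα) JNK3 in HepG2 lysates phosphorylates biotin-GST-cJun(1-79), 10 uM ATP; anti-phospho-cJun(Ser73) AlphaScreen read at room temperature, pH 7.6 Tris buffer. Compounds pre-incubated 15 min as titrations.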

For experiment [7], the target named is Cytochrome P450 3A4 (Homo sapiens) (UniProt P08684). Nature of the experiment: qHTS Assay for Inhibitors and Substrates of Cytochrome P450 3A4 (AID 884). Note: potency is the fitted concentration of half-maximal effect; nearly all actives have a fitted effect of over 50% in size. The conditions noted are these: recombinant CYP3A4, Luciferin-PPXE luminescence; series mostly up to 57.1 µM. The essentials: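 20 nM human CYP3A4 with 25 uM Luciferin-PPXE (at KM) in 200 mM KPO4, preincubated 10 min with compound; NADPH regeneration started a 60 min RT reaction. Luciferin detected by luminescence, normalized to 57 uM ketoconazole as full inhibition.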
Cytochrome P450 3A4 (Homo sapiens), sequence (P08684 whole entry, looked up): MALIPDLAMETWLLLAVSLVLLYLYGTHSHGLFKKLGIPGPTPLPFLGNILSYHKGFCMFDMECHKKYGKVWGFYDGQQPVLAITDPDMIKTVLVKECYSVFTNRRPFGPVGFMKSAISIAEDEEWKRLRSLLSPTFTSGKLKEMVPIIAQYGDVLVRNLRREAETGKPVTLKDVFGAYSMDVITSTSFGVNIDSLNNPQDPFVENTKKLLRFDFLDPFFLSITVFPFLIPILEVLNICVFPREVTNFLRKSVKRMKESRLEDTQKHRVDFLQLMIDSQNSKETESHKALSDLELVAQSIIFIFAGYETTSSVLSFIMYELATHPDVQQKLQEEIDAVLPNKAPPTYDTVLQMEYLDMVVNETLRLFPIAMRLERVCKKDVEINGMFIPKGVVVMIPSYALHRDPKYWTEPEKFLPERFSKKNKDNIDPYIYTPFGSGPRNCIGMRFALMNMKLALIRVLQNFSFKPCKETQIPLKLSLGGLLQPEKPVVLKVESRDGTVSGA
(qHTS replaces the single test concentration by a dilution series.)

Experiment [8] shares this target. Nature of the experiment: qHTS Assay for Activators of Cytochrome P450 3A4 (AID 885). Note: nearly all actives have a fitted effect of over 65% in size. The conditions noted are these: recombinant CYP3A4, Luciferin-PPXE luminescence, 60 min; series mostly up to 57.1 µM. The gist of the method:
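Steps: enzyme/substrate mix dispensed; compound added, 10 min RT; NADPH regeneration solution added, 60 min RT; luciferin detection buffer stops reaction; 20 min later luminescence measured.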

The target of experiment [9] is Cytochrome P450 2C19 (Homo sapiens) (UniProt P33261). Description: qHTS Assay for Inhibitors and Substrates of Cytochrome P450 2C19 (AID 899). Note: potency is the fitted concentration of half-maximal effect; nearly all actives have a fitted effect of over 60% in size. The conditions noted are these: recombinant CYP2C19, luciferin-H EGE luminescence; series mostly up to 57.1 µM. The essentials:
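Signal comes from luciferase acting on luciferin released by CYP2C19-mediated hydroxylation of Luciferin-H EGE, 10uM (KM). Assay mix: 5nM enzyme, 50mM KPO4; 60 min at 37C with NADPH regeneration. Data normalized against 57uM ketoconazole.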

The target of experiment [10] is Dual specificity protein kinase CLK4 (Homo sapiens) (UniProt Q9HAZ1). Nature of the experiment: qHTS Assay for Inhibitors of CDC-like Kinase 4 (Kinase-Glo Assay) (AID 1770). Note: nearly all actives have a fitted effect of over 65% in size. Note: potency is the fitted concentration of half-maximal effect. The conditions noted are these: recombinant Clk4, Kinase-Glo ATP depletion luminescence; series mostly up to 66.7 µM. The gist of the method:
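Readout: Kinase-Glo luminescence from ATP left after a 4.5 h room-temperature reaction of 25 nM Clk4 with 100 uM RS peptide and 1 uM ATP (final). Buffer: 25 mM Tris pH 7.5, 10 mM MgCl2.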

The target is the same in experiment [11]. Nature of the experiment: qHTS Assay for Inhibitors of CDC-like Kinase 4 (ADP-Glo Assay) (AID 1771). Note: nearly all actives have a fitted effect of over 70% in size. Note: potency is the fitted concentration of half-maximal effect. The conditions noted are these: recombinant CLK4, ADP-Glo luminescence; series mostly up to 80 µM. The gist of the method:
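25 nM Clk4 with 100 uM RS repeat peptide and 1 uM ATP (final) in buffer with 2 mM MgCl2, 0.5 mM EGTA, 2.5 mM DTT, 0.01% Triton X-100; 1 h at room temperature; ADP-Glo luminescence for ADP formed.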

The target is the same in experiment [12]. Description: qHTS Assay for Inhibitors of CDC-like Kinase 4 (ADP-FP Assay) (AID 1795). Note: nearly all actives have a fitted effect of over 60% in size. Note: potency is the fitted concentration of half-maximal effect. The settings on record: Transcreener ADP fluorescence polarization; series mostly up to 50 µM. The gist of the method: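 FP readout: Orange Transcreener ADP2 tracer (4 nM) plus ADP antibody, read after 30 min at room temperature. Kinase step: 6.25 nM Clk4, 100 uM RS peptide, 1 uM ATP, pH 7.5, 1 h.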

The target of experiment [13] is Ubiquitin carboxyl-terminal hydrolase 1 (Homo sapiens) (UniProt O94782). Description: Inhibitors of USP1/UAF1: Pilot qHTS (AID 504865).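 Note: rhodamine fluorescence freed from ubiquitin-rhodamine substrate followed over time; top concentration of the series differs between compounds; % is set by controls: 0 for no effect and ±100 for the full control effect; nearly all actives have a fitted effect of over 35% in size.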 The settings on record: purified USP1/UAF1, Ub-rhodamine cleavage fluorescence; series mostly up to 54.9 µM. The gist of the method:
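1nM USP1/UAF1 + cpd, 15 min RT; start w/ Ub-Rho 150nM final; kinetic FL 480/540 nm, 6 reads q60 s. Buffer 50mM HEPES pH 7.8, 0.5mM EDTA, 1mM TCEP, 0.01% Tween-20, 0.1 mg/ml BSA.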

The nature of experiment [14]: Primary qHTS for small molecule stabilizers of the endoplasmic reticulum resident proteome: Secreted ER Calcium Modulated Protein (SERCaMP) assay (AID 1508630). Note: % is set by controls: 0 for no effect and ±100 for the full control effect. The conditions noted are these: SH-SY5Y GLuc-SERCaMP (Gaussia luciferase released on ER calcium loss) secretion, thapsigargin, luminescence; series mostly up to 38.4 µM. The essentials:
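GLuc-SERCaMP-expressing SH-SY5Y cells, pretreated 16 h with compound, are challenged with thapsigargin to empty ER calcium stores; after 4 h, coelenterazine is added directly to the medium and luminescence is imaged.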

The target in experiment [15] is 3',5'-cyclic-AMP phosphodiesterase 4B (Homo sapiens) (UniProt Q07343). Nature of the experiment: qHTS Assay for Inhibitors of PDE-IV (AID 607; active = well fitted activation curve with a large enough effect in the main read-out, with a control signal flat, not every such curve was filed as active; note: % of control where 0% means no effect). The settings on record: HEK293 ACTOne CNG channel cells, membrane potential fluorescence; series mostly up to 22.9 µM. The essentials: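 The readout is membrane depolarisation from a cAMP-sensing CNG channel, detected with a potential dye at ex 535/em 590. Cells were HEK293-derived (endogenous PDE-IV) at 1000 cells/well, titrated up to 22.9 uM final.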
3',5'-cyclic-AMP phosphodiesterase 4B (Homo sapiens), sequence (Q07343 whole entry, looked up): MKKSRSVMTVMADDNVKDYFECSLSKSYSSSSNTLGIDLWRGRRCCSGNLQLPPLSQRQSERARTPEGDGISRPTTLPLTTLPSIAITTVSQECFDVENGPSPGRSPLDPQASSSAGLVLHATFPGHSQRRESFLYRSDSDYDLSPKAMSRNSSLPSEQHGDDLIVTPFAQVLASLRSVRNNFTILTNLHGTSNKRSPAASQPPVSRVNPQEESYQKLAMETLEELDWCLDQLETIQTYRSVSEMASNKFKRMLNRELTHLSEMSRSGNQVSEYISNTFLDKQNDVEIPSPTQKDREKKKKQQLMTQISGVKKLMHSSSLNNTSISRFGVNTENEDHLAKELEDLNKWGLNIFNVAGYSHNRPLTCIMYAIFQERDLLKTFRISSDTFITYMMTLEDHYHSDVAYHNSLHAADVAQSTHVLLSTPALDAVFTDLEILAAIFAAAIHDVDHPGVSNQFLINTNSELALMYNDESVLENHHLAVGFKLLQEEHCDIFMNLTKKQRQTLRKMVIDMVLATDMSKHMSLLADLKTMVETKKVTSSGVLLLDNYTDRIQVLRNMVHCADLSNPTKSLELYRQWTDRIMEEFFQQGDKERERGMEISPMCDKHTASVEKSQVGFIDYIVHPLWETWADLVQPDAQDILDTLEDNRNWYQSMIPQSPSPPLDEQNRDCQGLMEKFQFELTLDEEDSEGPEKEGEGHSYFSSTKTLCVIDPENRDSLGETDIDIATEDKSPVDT

Experiment [16] can be described thus: qHTS Assay for Identification of Small Molecule Agonists for Hypoxia Response Element Signaling Pathway (AID 914; active = well fitted activation curve with a large enough effect in the signal ratio, with a control signal flat, not every such curve was filed as active; the % refers to the signal ratio; note: potency is the fitted concentration of half-maximal effect). The conditions noted are these: ME-180 HRE-bla reporter, beta-lactamase ratio, CoCl2, 17 h; activation: hits give high values. The gist of the method:
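ME-180 cells carrying an HRE-driven beta-lactamase reporter were treated with compounds in a titration series plus an EC50 level of CoCl2 for 17 h at 37 degrees Celsius; CCF4 readout as the 460nm/530nm ratio gave AC50 values.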

Experiment [17] concerns the target Cytochrome P450 1A2 (Homo sapiens) (UniProt P05177). Nature of the experiment: p450-cyp1a2 (AID 410; calls by dose curve; note: potency is the fitted concentration of half-maximal effect;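 for activity change, negative = inhibition: -100% = full effect of reference inhibitor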). The settings on record: recombinant CYP1A2, luciferin-ME demethylation, luminescence; series mostly up to 57 µM. The gist of the method:
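20nM CYP1A2 with 100uM Luciferin-ME (at Km) in 100mM KPO4; compound preincubated 10 min, NADPH regeneration added, 60 min at room temperature. Luciferin quantified by luminescence after detection reagent; normalized to 57 uM furafylline.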

Experiment [18] concerns the target Cytochrome P450 2C9 (Homo sapiens) (UniProt P11712). Nature of the experiment: qHTS Assay for Inhibitors and Substrates of Cytochrome P450 2C9 (AID 883). Note: nearly all actives have a fitted effect of over 60% in size. Note: potency is the fitted concentration of half-maximal effect. The conditions noted are these: recombinant CYP2C9, luciferin-H luminescence, 60 min; series mostly up to 57.1 µM. The essentials: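 Signal: luciferase luminescence reporting luciferin produced by CYP2C9. Conditions: 10nM enzyme, Luciferin-H 100uM at KM, 25mM KPO4, 37C, 60 min NADPH-driven reaction. Reference: 57uM sulphaphenazole as 100% inhibition.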

A short description of experiment [19]: AP1 Signaling Pathway (AID 357; active = well fitted curve in either direction with a large enough effect, not every such curve was filed as active; note: % is set by controls: 0 for no effect and ±100 for the full control effect). The settings on record: ME-180 (cervical carcinoma) AP-1-bla reporter, EGF-induced, beta-lactamase ratio, 5 h; at 7.69 µM (top of the series) unless noted. The essentials:
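ME-180 cells with beta-lactamase reporter under AP-1 response element, stimulated with EC50 EGF; compounds tested in titration series, 5 h at 37 °C. CCF4 substrate added 2.5 h at room temperature; 460/530 nm emission ratio gave %activity and AC50.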

SMILES strings stand for the structures. Values without a mark were called inactive. Results filed as inconclusive are left out. The source made the active and inactive calls. Unless noted, calls come from the whole dose curve; as a rule, active = well fitted curve in the direction sought with a large enough effect; inconclusive = small, poorly fitted or top-dose-only effect, or another doubt; inactive = no such curve, though single readings can be large; an effect the other way counts as inactive or inconclusive. A value given as a limit tells only on which side of the number the result lay.

Ubiquitin carboxyl-terminal hydrolase 1 (Homo sapiens), sequence (O94782 whole entry, looked up): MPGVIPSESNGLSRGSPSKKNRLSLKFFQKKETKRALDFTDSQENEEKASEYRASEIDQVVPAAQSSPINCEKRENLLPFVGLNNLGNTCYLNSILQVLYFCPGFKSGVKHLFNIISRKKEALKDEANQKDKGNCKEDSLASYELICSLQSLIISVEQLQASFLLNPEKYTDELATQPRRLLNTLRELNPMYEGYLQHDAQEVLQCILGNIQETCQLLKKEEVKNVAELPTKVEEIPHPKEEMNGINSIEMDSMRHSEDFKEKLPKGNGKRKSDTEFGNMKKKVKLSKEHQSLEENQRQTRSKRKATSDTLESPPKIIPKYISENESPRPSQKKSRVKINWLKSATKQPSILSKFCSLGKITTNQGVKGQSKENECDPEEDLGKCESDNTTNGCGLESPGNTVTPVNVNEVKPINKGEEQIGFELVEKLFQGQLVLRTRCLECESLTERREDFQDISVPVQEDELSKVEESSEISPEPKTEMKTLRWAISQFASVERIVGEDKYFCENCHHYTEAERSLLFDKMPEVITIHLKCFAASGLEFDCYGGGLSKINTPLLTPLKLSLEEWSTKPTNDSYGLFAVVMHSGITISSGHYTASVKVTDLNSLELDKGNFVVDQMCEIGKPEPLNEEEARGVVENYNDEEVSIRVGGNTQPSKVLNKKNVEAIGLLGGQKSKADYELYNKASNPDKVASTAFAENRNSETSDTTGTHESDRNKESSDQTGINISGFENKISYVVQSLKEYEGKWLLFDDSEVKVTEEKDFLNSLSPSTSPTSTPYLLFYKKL
Dual specificity protein kinase CLK4 (Homo sapiens), sequence (Q9HAZ1 whole entry, looked up): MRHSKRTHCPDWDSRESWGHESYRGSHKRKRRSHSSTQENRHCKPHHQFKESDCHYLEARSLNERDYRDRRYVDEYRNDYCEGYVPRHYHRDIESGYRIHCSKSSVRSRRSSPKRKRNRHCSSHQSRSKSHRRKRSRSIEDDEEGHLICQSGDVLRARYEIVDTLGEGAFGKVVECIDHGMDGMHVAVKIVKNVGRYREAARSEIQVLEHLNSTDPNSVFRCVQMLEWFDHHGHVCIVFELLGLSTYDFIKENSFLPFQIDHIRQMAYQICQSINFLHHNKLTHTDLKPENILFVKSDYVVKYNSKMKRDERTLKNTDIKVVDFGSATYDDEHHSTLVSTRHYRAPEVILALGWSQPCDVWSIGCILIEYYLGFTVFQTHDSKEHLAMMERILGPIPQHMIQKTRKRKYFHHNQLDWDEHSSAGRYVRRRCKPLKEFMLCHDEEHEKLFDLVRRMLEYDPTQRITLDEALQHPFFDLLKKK
Lysosomal acid glucosylceramidase (Homo sapiens), sequence (P04062 whole entry, looked up): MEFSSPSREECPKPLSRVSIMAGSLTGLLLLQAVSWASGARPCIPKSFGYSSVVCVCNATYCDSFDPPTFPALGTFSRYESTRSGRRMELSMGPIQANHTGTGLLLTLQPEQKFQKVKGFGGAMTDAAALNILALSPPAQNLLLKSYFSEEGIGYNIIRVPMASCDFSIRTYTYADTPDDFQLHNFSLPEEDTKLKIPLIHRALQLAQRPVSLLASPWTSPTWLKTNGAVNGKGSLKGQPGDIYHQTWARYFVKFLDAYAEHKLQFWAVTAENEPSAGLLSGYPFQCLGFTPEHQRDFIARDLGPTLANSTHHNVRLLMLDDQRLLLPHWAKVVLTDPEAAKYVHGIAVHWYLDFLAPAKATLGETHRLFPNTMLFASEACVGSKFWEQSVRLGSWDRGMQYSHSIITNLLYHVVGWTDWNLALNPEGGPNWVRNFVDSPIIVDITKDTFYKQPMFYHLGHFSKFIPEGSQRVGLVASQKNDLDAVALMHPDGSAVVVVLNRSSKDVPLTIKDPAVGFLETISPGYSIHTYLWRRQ
Cytochrome P450 1A2 (Homo sapiens), sequence (P05177 whole entry, looked up): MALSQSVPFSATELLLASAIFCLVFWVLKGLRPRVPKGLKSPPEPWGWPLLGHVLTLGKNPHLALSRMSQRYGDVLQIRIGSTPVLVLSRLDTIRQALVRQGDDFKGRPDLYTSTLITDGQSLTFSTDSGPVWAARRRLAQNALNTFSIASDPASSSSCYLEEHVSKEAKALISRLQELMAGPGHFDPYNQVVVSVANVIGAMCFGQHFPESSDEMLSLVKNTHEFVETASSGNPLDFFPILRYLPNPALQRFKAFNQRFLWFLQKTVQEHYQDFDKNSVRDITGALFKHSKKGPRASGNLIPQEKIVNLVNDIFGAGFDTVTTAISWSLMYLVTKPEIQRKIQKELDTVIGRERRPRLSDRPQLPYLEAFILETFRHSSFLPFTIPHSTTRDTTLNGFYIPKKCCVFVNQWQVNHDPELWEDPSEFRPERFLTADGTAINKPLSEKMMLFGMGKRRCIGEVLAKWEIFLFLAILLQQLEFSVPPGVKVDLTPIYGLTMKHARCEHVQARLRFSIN
Cytochrome P450 2C9 (Homo sapiens), sequence (P11712 whole entry, looked up): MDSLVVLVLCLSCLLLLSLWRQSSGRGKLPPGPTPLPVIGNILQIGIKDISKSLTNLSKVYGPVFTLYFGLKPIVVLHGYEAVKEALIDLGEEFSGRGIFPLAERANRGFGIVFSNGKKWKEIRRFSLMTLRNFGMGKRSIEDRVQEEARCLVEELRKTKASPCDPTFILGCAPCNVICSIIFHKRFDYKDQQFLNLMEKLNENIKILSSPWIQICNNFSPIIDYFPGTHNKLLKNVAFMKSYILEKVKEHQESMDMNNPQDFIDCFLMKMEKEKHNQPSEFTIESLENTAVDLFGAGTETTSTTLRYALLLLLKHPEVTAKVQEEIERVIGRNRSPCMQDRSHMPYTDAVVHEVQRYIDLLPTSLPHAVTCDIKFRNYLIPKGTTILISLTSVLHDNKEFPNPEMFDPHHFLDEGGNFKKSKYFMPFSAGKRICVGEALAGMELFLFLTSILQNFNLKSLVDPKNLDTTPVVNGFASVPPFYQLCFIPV

For `c1ccc(CNc2ncnc3ccc(-c4ccc5c(c4)OCO5)cc23)cc1`, the Potency in experiment [1] is greater than 11.4 µM; in experiment [4], greater than 46 µM; in [5] it was greater than 46 µM; in experiment [7], 2 µM (active); in experiment [9], 3.16 µM (active); in [10], 0.158 µM (active). The Potency was 0.178 µM (active) in experiment [11] and 0.0355 µM (active) in [12]. The activity change, negative = inhibition in experiment [2] is -4.08%. Moreover, the activity, negative = inhibition in experiment [3] was -5.81%. Moreover, the Potency entry in [6], in experiment [8] and in experiment [13] was “inactive” each time. For the same compound, in experiment [14], the outcome was inactive.
As to `O=c1c(-c2cc(F)cc(F)c2)nc2cnc(N3CCOCC3)nc2n1Cc1ccc(F)cc1`, the Potency is greater than 11.4 µM in experiment [1], greater than 9.22 µM in experiment [4], greater than 46 µM in [5] and 3.16 µM (active) in experiment [16]. The Potency entry in experiment [6], in experiment [15], in experiment [10], in experiment [11], in [12] and in experiment [13] was “inactive” each time. Further, the result in experiment [14] was inactive.
For `COc1cccc(Nc2ncc3ncc(=O)n(C[C@H]4CCCO4)c3n2)c1`, the Potency in [1] is greater than 11.4 µM; in [4] it was greater than 9.22 µM; in experiment [5], greater than 46 µM; in [10], 1.41 µM (active); in experiment [11], 1.58 µM (active); in experiment [12], 0.794 µM (active). Further, the Potency result in experiment [6], in experiment [15] and in experiment [13] was “inactive” each time. The outcome in experiment [14] was inactive.
For `CN(C)c1ncc2nc(-c3cc(F)cc(F)c3)c(=O)n(Cc3ccc(F)cc3)c2n1`, the Potency entry in experiment [17], in experiment [6], in experiment [15], in experiment [18], in experiment [8] and in experiment [10] was “inactive” each time. Besides, the Potency result in [11], in experiment [12] and in experiment [13] was “inactive” each time. Further, the figures for the Potency in experiment [4], in experiment [5] and in experiment [16] were greater than 46 µM, greater than 46 µM and 3.16 µM (active), respectively. The outcome in experiment [14] was inactive.
Regarding `Cn1c(=O)c(-c2cc(F)cc(F)c2)nc2cnc(N3CCNCC3)nc21`, the Potency in experiment [4] was greater than 9.22 µM; in experiment [5], greater than 46 µM; in experiment [16], 3.16 µM (active). Besides, the Potency entry in experiment [6], in [15], in [8], in [10], in [11] and in [12] was “inactive” in each case. In experiment [13], the Potency entry is “inactive”. For the same compound, the result in [14] was inactive.
As for `CN(C)c1ncc2nc(-c3ccccc3)c(=O)n(CCc3ccccc3)c2n1`, the Potency in experiment [17] is 20 µM (active); in experiment [4], greater than 9.22 µM; in experiment [5] it was greater than 46 µM; in [18], 0.631 µM (active); in [16], 3.16 µM (active). Further, the Potency entry in experiment [15], in [10], in [11], in experiment [12] and in [13] was “inactive” each time. Further, the outcome in [14] was inactive.
As to `CCNc1ncc2nc(-c3ccc(F)cc3)c(=O)n(C)c2n1`, the activity change, negative = inhibition in experiment [19] is -8.75%; in experiment [2], -26%. The Potency in [17] is 0.501 µM (active); in [4], greater than 9.22 µM; in experiment [5] it was greater than 46 µM. In addition, in experiment [3], the activity, negative = inhibition is -0.235%. Also, the Potency result in experiment [6], in experiment [15], in experiment [10], in [11], in experiment [12] and in [13] was “inactive” throughout. The result in [14] was inactive.

The values are drawn from PubChem BioAssay (NCATS).
